According to PubChem BioAssay (EPA / NIEHS):
“And” between values parts separate entries of the source, which are not always exact repeats. Equal values may be shown once. Results filed as inconclusive are left out. More than one record can exist for a structure, and the calls need not agree. The source made the active and inactive calls. How the source made its calls, unless noted: active means hit-call score of the fitted dose curve at least 0.9, where 1 is the maximum; inconclusive means response in the unintended direction; inactive means score below 0.9.

Each compound was assayed against human Retinoid X Receptor beta (RXRb), RXRB (gene 6257) (UniProt P28702) (assay: ATG_RXRb_TRANS: Attagene TRANS-FACTORIAL HepG2 Assay for human Retinoid X Receptor beta (RXRb) (AID 2283013)). Conditions: not given.
Outline: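 Readout is reporter transcript induction after 24 h dosing. It is measured by RT-PCR of total RNA followed by fluorescent capillary electrophoresis. HepG2 liver cells carry transfected multiple reporter units driven by an exogenous RXRb-Gal4 fusion; activity is relative to DMSO.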

human Retinoid X Receptor beta (RXRb), RXRB (gene 6257), sequence (P28702 whole entry, looked up, the tested form may be a part): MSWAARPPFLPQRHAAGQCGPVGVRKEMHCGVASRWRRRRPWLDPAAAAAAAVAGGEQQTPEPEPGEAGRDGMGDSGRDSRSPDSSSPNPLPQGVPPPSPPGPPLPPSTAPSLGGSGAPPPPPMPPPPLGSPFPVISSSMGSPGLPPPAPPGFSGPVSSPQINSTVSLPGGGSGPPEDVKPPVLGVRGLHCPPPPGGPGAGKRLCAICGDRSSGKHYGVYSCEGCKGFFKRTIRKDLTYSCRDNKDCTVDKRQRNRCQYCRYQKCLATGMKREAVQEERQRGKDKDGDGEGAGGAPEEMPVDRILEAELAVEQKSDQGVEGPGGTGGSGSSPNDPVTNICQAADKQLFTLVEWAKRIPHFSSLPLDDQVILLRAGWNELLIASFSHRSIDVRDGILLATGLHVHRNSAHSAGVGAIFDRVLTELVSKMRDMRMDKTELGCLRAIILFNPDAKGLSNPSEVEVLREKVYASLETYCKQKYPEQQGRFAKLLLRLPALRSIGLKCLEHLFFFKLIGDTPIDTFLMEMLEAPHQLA

SMILES | outcome | AC50
O=C(O)C(F)(F)C(F)(F)C(F)(F)C(F)(F)C(F)(F)C(F)(F)C(F)(F)C(F)(F)C(F)(F)C(F)(F)C(F)(F)C(F)(F)F | inactive | 
O=S(=O)(O)C(F)(F)C(F)(F)C(F)(F)C(F)(F)C(F)(F)C(F)(F)C(F)(F)F | inactive | 
CC(C)OC(=O)c1ccccc1C(=O)OC(C)C |  | 18.9 µM (active)
CC(C)(C)c1ccc(OC2CCCCC2O)cc1 (stereo not given) | inactive | 
FC(F)(F)C(F)(F)C(F)(F)C(F)(F)CCI |  | 123 µM (active)
CCN(Cc1cccc(S(=O)(=O)O)c1)c1ccc(C(=C2C=CC(=[N+](CC)Cc3cccc(S(=O)(=O)O)c3)C=C2)c2ccc(O)cc2S(=O)(=O)[O-])cc1 | inactive | 
O=C(O)C(F)(F)C(F)(F)C(F)(F)C(F)(F)C(F)(F)C(F)(F)C(F)(F)C(F)(F)Cl |  | 19.9 µM (active) and 20.5 µM (active)
C1COCCN1 | inactive | 
CC/C=C\CCOC(=O)c1ccccc1 | inactive | 
Cc1ccc(S(=O)(=O)OCC(F)(F)C(F)(F)C(F)(F)C(F)(F)C(F)(F)C(F)F)cc1 |  | 7.9 µM (active)
FC(F)(F)C(F)(F)C(F)(F)CI | inactive | 
O=C(O)C(F)(F)C(F)(F)C(F)(F)C(F)(F)F | inactive | 
Nc1ccc([N+](=O)[O-])cc1O | inactive | 
FC(F)(F)C(F)(F)C(F)(F)C(F)(F)C(F)(F)CCI |  | 35.9 µM (active)
O=C(O)C(F)(F)C(F)(F)C(F)(F)C(F)(F)C(F)(F)C(F)(F)C(F)(F)C(F)(F)C(F)(F)C(F)(F)C(F)(F)C(F)(F)C(F)(F)F | inactive | 
CCCCCCCCCCCCCCCC[N+](C)(C)Cc1ccccc1 | inactive | 
OCC(F)(F)C(F)(F)C(F)(F)F | inactive | 
[Co] | inactive | 
Nc1cc(Cl)c(N)c(Cl)c1 | inactive | 
CCCCCC=O | inactive | 
CCc1c(Br)c(Br)c(Br)c(Br)c1Br |  | 5.94 µM (active)
O=C(O)C(F)(OC(F)(F)C(F)(OC(F)(F)C(F)(F)C(F)(F)F)C(F)(F)F)C(F)(F)F (stereo not given) | inactive | 41.7 µM (active)
Oc1ccc(Nc2ccccc2)cc1 | inactive | 
C=CC(F)(F)C(F)(F)C(F)(F)C(F)(F)C(F)(F)C(F)(F)C(F)(F)C(F)(F)C=C | inactive | 
c1ccc(-c2ccccc2-c2ccccc2)cc1 |  | 12.7 µM (active)
FC(F)(F)C(F)(F)C(F)(F)C(F)(F)C(F)(F)C(F)(F)C(F)(F)C(F)(F)F | inactive | 
N=C(N)C(F)(F)C(F)(F)C(F)(F)C(F)(F)C(F)(F)C(F)(F)C(F)(F)F | inactive | 
Cc1cc(C)cc(O)c1 | inactive | 
C(=C(c1ccccc1)c1ccccc1)c1ccccc1 |  | 6.11 µM (active)

Each compound was assayed against human Thyroid Receptor alpha (THRa1), THRA (gene 7067) (UniProt P10827) (assay: ATG_THRa1_TRANS: Attagene TRANS-FACTORIAL HepG2 Assay for human Thyroid Receptor alpha (THRa1) (AID 2283014)). Conditions: not given.
Outline: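 Measured here is mRNA from a GAL4-UAS reporter in transfected HepG2 cells carrying a Gal4-fused receptor, 24 h post-dose. DMSO served as negative control and baseline.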

human Thyroid Receptor alpha (THRa1), THRA (gene 7067), sequence (P10827 whole entry, looked up, the tested form may be a part): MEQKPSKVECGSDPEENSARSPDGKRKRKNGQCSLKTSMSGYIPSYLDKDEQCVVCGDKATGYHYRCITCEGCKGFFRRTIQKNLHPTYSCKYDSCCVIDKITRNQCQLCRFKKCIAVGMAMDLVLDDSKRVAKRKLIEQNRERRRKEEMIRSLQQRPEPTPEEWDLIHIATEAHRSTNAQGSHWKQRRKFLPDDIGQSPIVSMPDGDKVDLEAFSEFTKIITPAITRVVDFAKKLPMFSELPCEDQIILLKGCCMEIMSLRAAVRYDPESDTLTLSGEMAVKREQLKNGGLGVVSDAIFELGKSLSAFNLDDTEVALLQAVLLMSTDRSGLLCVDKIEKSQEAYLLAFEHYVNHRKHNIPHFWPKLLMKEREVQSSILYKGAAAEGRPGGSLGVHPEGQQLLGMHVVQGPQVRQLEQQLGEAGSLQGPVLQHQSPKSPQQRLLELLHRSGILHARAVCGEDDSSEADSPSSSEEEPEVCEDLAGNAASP

SMILES | outcome
O=C(O)C(F)(F)C(F)(F)C(F)(F)C(F)(F)C(F)(F)C(F)(F)C(F)(F)C(F)(F)C(F)(F)C(F)(F)C(F)(F)C(F)(F)F | inactive
CCC(=O)OCCc1ccccc1 | inactive
CC(C)(C)c1ccc(OC2CCCCC2O)cc1 (stereo not given) | inactive
O=C(O)C(F)(F)C(F)(F)C(F)(F)C(F)(F)C(F)(F)C(F)(F)C(F)(F)C(F)(F)Cl | inactive
C1COCCN1 | inactive
FC(F)(F)C(F)(F)C(F)(F)CI | inactive
Nc1ccc([N+](=O)[O-])cc1O | inactive
FC(F)(F)C(F)(F)C(F)(F)C(F)(F)C(F)(F)CCI | inactive
O=C(O)C(F)(F)C(F)(F)C(F)(F)C(F)(F)C(F)(F)C(F)(F)C(F)(F)C(F)(F)C(F)(F)C(F)(F)C(F)(F)C(F)(F)C(F)(F)F | inactive
Cc1ccc(S(=O)(=O)NCl)cc1 | inactive
CCCCCCCCCCCCCCCC[N+](C)(C)Cc1ccccc1 | inactive
OCC(F)(F)C(F)(F)C(F)(F)F | inactive
[Co] | inactive
Nc1cc(Cl)c(N)c(Cl)c1 | inactive
O=C(O)C(F)(F)C(F)(F)F | inactive
CCCCCC=O | inactive
CCc1c(Br)c(Br)c(Br)c(Br)c1Br | inactive
Oc1ccc(Nc2ccccc2)cc1 | inactive
FC(F)(F)C(F)(F)C(F)(F)C(F)(F)C(F)(F)C(F)(F)C(F)(F)C(F)(F)F | inactive
FC(F)(F)C(F)(F)C(F)(F)C(F)(F)C(F)(F)C(F)(F)CC1CO1 (stereo not given) | inactive
Cc1cc(C)cc(O)c1 | inactive
COC(OC(C)=O)c1ccccc1 (stereo not given) | inactive
C(=C(c1ccccc1)c1ccccc1)c1ccccc1 | inactive

What follows are compounds tested on E-selectin (Homo sapiens) (UniProt P16581) (assay: BSK_3C_Eselectin: BioMAP Diversity Plus: 3C Assay for Eselectin Biomarker Activity (AID 2283015; active means hit-call score of the fitted dose curve at least 0.9, where 1 is the maximum; inactive means score below 0.9;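 on outcome: cell surface E-selectin protein quantified by ELISA 24 h after dosing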)). Conditions: primary human endothelial cells (HUVEC); actives raise or lower the signal.
Outline: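 Endpoint derived by bidirectional fitting against DMSO vehicle; signal is ELISA-detected E-selectin from primary HUVEC at 24 h post-dosing, with parallel SRB staining (0.1% SRB, 560 nm) flagging cytotoxicity.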

E-selectin (Homo sapiens), sequence (P16581 whole entry, looked up): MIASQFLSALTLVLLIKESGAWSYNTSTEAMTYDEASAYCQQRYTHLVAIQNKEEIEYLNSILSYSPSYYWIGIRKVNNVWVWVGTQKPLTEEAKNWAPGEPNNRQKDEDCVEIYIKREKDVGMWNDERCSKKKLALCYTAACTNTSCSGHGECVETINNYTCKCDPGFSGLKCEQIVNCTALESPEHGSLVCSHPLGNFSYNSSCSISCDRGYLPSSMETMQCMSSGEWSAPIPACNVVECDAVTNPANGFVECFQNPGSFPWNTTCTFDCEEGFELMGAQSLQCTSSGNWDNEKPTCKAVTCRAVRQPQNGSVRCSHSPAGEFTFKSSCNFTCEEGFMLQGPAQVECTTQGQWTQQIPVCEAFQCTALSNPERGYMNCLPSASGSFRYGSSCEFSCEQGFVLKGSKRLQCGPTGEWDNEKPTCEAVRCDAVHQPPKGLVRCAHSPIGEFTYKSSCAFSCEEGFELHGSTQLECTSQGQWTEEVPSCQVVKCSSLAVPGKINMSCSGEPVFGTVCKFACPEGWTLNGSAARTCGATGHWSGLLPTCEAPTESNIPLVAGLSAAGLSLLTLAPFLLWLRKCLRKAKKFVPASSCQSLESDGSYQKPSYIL

SMILES | outcome | AC50
O=C(O)C(F)(F)C(F)(F)C(F)(F)C(F)(F)C(F)(F)C(F)(F)C(F)(F)C(F)(F)C(F)(F)C(F)(F)C(F)(F)C(F)(F)F | inactive | 
O=S(=O)(O)C(F)(F)C(F)(F)C(F)(F)C(F)(F)C(F)(F)C(F)(F)C(F)(F)F | inactive | 
FC(F)(F)C(F)(F)C(F)(F)C(F)(F)CCI | inactive | 
O=C(O)C(F)(F)C(F)(F)C(F)(F)C(F)(F)C(F)(F)C(F)(F)C(F)(F)C(F)(F)Cl | inactive | 23.8 µM (active)
Cc1ccc(S(=O)(=O)OCC(F)(F)C(F)(F)C(F)(F)C(F)(F)C(F)(F)C(F)F)cc1 | inactive | 33.4 µM (active)
FC(F)(F)C(F)(F)C(F)(F)CI | inactive | 
O=C(O)C(F)(F)C(F)(F)C(F)(F)C(F)(F)F | inactive | 
Nc1ccc([N+](=O)[O-])cc1O | inactive | 
FC(F)(F)C(F)(F)C(F)(F)C(F)(F)C(F)(F)CCI | inactive | 
O=C(O)C(F)(F)C(F)(F)C(F)(F)C(F)(F)C(F)(F)C(F)(F)C(F)(F)C(F)(F)C(F)(F)C(F)(F)C(F)(F)C(F)(F)C(F)(F)F | inactive | 
CCCCCCCCCCCCCCCC[N+](C)(C)Cc1ccccc1 |  | 7.67 µM (active)
OCC(F)(F)C(F)(F)C(F)(F)F | inactive | 
O=C(O)C(F)(F)C(F)(F)F | inactive | 
CCc1c(Br)c(Br)c(Br)c(Br)c1Br | inactive | 
O=C(O)C(F)(OC(F)(F)C(F)(OC(F)(F)C(F)(F)C(F)(F)F)C(F)(F)F)C(F)(F)F (stereo not given) | inactive | 
Oc1ccc(Nc2ccccc2)cc1 |  | 20 µM (active)
C=CC(F)(F)C(F)(F)C(F)(F)C(F)(F)C(F)(F)C(F)(F)C(F)(F)C(F)(F)C=C | inactive | 
FC(F)(F)C(F)(F)C(F)(F)C(F)(F)C(F)(F)C(F)(F)C(F)(F)C(F)(F)F | inactive | 
N=C(N)C(F)(F)C(F)(F)C(F)(F)C(F)(F)C(F)(F)C(F)(F)C(F)(F)F | inactive | 
FC(F)(F)C(F)(F)C(F)(F)C(F)(F)C(F)(F)C(F)(F)CC1CO1 (stereo not given) | inactive | 
